Screens (PubChem BioAssay)
ERG-DNA inh – blocks human ERG Ets domain binding to DNA; P11308; Potency, µM (top dose mostly 76.9 µM), without a hit: top-dose FP activity, negative = inhibition, actives largely listed as inhibitors; actives 0.028% (n = 370,000); fluorescence polarization, His-ERG Ets domain / labelled DNA; active means well fitted inhibition curve with a large enough effect in the polarisation, with a control signal flat; inconclusive means small, poorly fitted or top-dose-only effect, or effect the other way, or a change in a side signal; inactive means no such curve, though single readings can be large or run the other way; the % refers to the polarisation;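 further: polarization taken with two DNA probes labelled with fluorescein and Texas red; potency means the concentration at half of the fitted maximal effect; % of control where 0% means no effect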
Target sequence (P11308 whole entry, looked up, the tested form may be a part): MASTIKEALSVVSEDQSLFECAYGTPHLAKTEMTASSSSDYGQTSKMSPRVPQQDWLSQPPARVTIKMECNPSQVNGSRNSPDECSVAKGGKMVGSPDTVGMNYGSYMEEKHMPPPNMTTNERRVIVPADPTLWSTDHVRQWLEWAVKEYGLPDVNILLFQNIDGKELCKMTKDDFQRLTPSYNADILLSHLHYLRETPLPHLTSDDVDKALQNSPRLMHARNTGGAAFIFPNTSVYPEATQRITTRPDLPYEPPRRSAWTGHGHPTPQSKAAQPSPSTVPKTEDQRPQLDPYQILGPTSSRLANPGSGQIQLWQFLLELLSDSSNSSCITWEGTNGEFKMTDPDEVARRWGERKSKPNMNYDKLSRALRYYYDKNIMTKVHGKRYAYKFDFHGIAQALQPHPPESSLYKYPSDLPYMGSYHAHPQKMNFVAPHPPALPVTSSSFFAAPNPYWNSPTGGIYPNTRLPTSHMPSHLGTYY
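His-tagged ERG Ets domain (1 uM in the protein solution; 300mM KCl, 50mM Tris-HCl, 1mM EDTA, 1mM DTT, pH 7.5) received compound, then a probe mix of 5 nM fluorescein-DNA and 100nM Texas-615-DNA. Fluorescence polarization was read for both dyes.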
RORg inh – ROR gamma (mouse) transcription inhibition | P51450 | Drosophila S2 Gal4-RORgamma UAS-luciferase reporter, 20 h | Potency, µM (doses to about 53.6 µM), inactives show at the highest dose activity change, negative = inhibition, most hits filed as inhibitors | actives 5.4% (n = 310,000); further: potency means the concentration at half of the fitted maximal effect; on the % scale 0 is the no-effect control and ±100 the full control effect; nearly all actives have a fitted effect of over 60% in size
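Schneider cells (Drosophila), stable Gal4 DBD–ROR gamma + UAS-luc; 1 hr cmpd preincubation; Cu2+ induction 700 uM final; 20 hr ambient; luminescence.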
Giardia killer – kills Giardia lamblia; AID 540267; Giardia lamblia trophozoite viability; actives 0.15% (n = 340,000); activity change, % at 7.66 µM, hits read low; in the data active means activity change below about -80%; inconclusive means between about -30% and that limit;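 further: parasites exposed to compound for two days anaerobically before the ATP read; on the % scale 0 is the no-effect control and ±100 the full control effect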
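Trophozoites 100 cells/well + cpd; 48 hrs, 37 deg C, anaerobic. ATPLite 1-Step added, 15-30 min RT, luminescence read (ATP-based viability).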
a7 integrin act – activators of alpha7 integrin expression for muscular dystrophy; alpha7betagal myoblasts, beta-gal FDG fluorescence, 48 h; Potency, µM (titrated, usually from 38.3 µM), for the others: at the top dose activation, most hits filed as activators; actives 0.064% (n = 350,000); AID 624291;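 further: potency means the concentration at half of the fitted maximal effect; 100% = response of the positive control SU9516; nearly all actives have a fitted effect of over 60% in size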
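Alpha7betagal+/- myoblasts (passage 13) were plated 16-24 hr, then exposed to compounds (1:260 dilution of DMSO stock) for 48 hours at 37C. After MPER lysis, β-galactosidase reporter activity was read as FDG fluorescence (ex 480/em 540) after 30 minutes.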
Gal4-VP16 FLuc – counter-screen for ROR gamma inhibitors: Gal4-VP16 reporter | Drosophila S2 Gal4-VP16 UAS-luciferase, luminescence, 20 h | Potency, µM (top dose mostly 53.6 µM), inactives show at the top dose activity, negative = inhibition, actives largely listed as inhibitors | actives 3.5% (n = 310,000) | AID 2546;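 further: Gal4-VP16 expression switched on by copper sulfate through the metallothionein promoter; potency means the concentration at half of the fitted maximal effect; on the % scale 0 is the no-effect control and ±100 the full control effect; nearly all actives have a fitted effect of over 50% in size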
* marks the source's active call; other numbers are inactive results; ? = inconclusive; nt = not tested or not shown; [ ] = another dose, or the depositor's remark. Many of the other results were omitted from the sample, so hits are more common in it than they were. Unless noted, the call rests on the fitted dose curve; in most records, active means well fitted curve in the direction sought with a large enough effect; inconclusive means small, poorly fitted or top-dose-only effect, or another doubt; inactive means no such curve, though single readings can be large; an effect the other way counts as inactive or inconclusive.

SMILES | ERG-DNA inh | RORg inh | Giardia killer | a7 integrin act | Gal4-VP16 FLuc
COc1ccc(N2CCN(S(=O)(=O)CCNC(=O)c3cccs3)CC2)cc1 | 13% | nt | 5 | 4% | nt
CCc1ccc(OCC(=O)NC(NC(=S)Nc2ccccc2C)C(Cl)(Cl)Cl)cc1 (centres undefined) | -1% | 6.3µM* | 8 | -30% | 5µM*
O=C(NCc1ccccn1)C(=O)Nc1nc(C23CC4CC(CC(C4)C2)C3)cs1 | 4% | 2.8µM* | -17 | -11% | 10µM*
Cc1occc1C(=O)N/N=C/c1ccc2c(c1)OCO2 | 6% | 7.9µM* | ? | 27% | ?
CCOC(=O)c1ccc(NC(=O)Cn2cc(C(=O)c3ccc(Cl)cc3)c(=O)c3ccc(C)nc32)cc1 | 1% | nt | nt | nt | nt
O=C(Nc1nnc(CC2=CCCCC2)s1)c1cccs1 | 2% | ? | 26 | 10% | ?
CCc1c(C)sc2c1CCN(Cc1ccccc1)C2c1ccccc1 (centres undefined) | 8% | nt | nt | nt | nt
COc1ccc(-c2nn(-c3ccccc3)cc2C(=O)Nc2nccs2)cc1 | 6% | 7.1µM* | -7 | 24% | 11µM*
O=[N+]([O-])c1cccc2nc3ccccc3c(NCCCn3ccnc3[N+](=O)[O-])c12 | 3% | nt | -95* | -54% | nt
C=CCNC(=S)N/N=C(\C)c1ccccn1 | -2% | 0.028µM* | -5 | -73%[7.66 µM] | 0.11µM*
COc1ccc(NS(=O)(=O)c2cccc(NC(=O)c3ccc(Cl)nc3)c2)cc1 | 2% | ? | -3 | -25% | 2.8µM*
CC(C)c1nc2sc3c(=O)[nH]cnc3c2c2c1CCC2 | -9% | 33% | 7 | 3% | -9%
O=C(N/N=C/c1sc(=O)n(-c2ccccc2)c1Cl)c1ccncc1 | 3% | 7.1µM* | 0 | -33% | 11µM*
CCNC(=O)NC(=O)COC(=O)CCCSc1nc2ccccc2s1 | -2% | ? | 8 | 12% | 7.9µM*
NCCC[C@H](N)CC(=O)N[C@H]1CNC(=O)[C@@H]([C@@H]2C[C@H](O)N=C(N)N2)NC(=O)/C(=C/NC(N)=O)NC(=O)[C@@H](CO)NC(=O)[C@@H](CO)NC1=O | nt | -10%[16.9 µM] | nt | nt | 14%[17 µM]
Cc1cc(C)cc(NC(=S)NCCN(C2CCCCC2)C2CCCC2)c1 | -14% | 4.5µM* | -7 | -44% | 0%[10 µM]
CCCOC(=O)c1ccc(Oc2cn[nH]c2-c2ccc(OCC)cc2O)cc1 | -8% | 10µM* | 6 | -54% | ?
C=CCn1c(-c2ccoc2C)n[nH]c1=S | -1% | ? | -3 | 13%[7.66 µM] | ?
C[C@@](N)(C(=O)O)c1cccc(CC(=O)O)c1 | nt | 13% | nt | nt | -4%
CCOC(=O)N1CCN(S(=O)(=O)c2ccc(C(=O)NNc3nc4cc(C)cc(C)c4s3)cc2)CC1 | -5% | 11µM* | -5 | -44% | 5µM*
Cc1csc(N/N=C/c2ccccc2F)n1 | 9% | ? | -24 | 0% | -79%
CC1CCN(S(=O)(=O)c2cc3c4c(c2)CCN4C(=O)CC3)CC1 | -1% | nt | -9 | -2% | nt
O=C(O)c1cc(N/N=C/c2ccc3c(c2)OCCO3)ccc1Cl | 7% | ? | 10 | ? | 11µM*
COc1ccc(OCc2nc(C#N)c(NCc3ccccc3Cl)o2)cc1 | 2% | nt | nt | nt | nt
Brc1ccc(/C=N/Nc2ccc3ccccc3n2)cc1 | -11% | 7.9µM* | -8 | 3% | ?
SMILES | ERG-DNA inh | RORg inh | Giardia killer | a7 integrin act | Gal4-VP16 FLuc
C=CCNC(=S)NNc1nc2c(c(=O)[nH]1)C1(CCCC1)Cc1ccccc1-2 | -5% | 2.8µM* | 6 | 3% | 3.2µM*
Cc1ccccc1-n1ncc2c1CC(C)(C)CC2NC(=O)CCC(F)(F)F (centres undefined) | -11% | 21% | 11 | 10% | 13%
CC(NC(=S)Nc1c(Br)cccc1OC(F)F)C(C)(C)C (centres undefined) | -3% | 10µM* | -12 | -10% | ?
CCc1c2c(nc3ccc4c(c13)OCCO4)-c1nc3ccccc3c(=O)n1C2 | nt | 2.5µM* | -13 | nt | 13µM*
C=CCN(CC=C)C(=S)NC(=O)c1ccc(-c2ccccc2)cc1 | nt | 0.5µM* | -20 | -32% | 1µM*
Cc1nn(-c2ccccc2)c(N)c1N=Nc1ccc2ccccc2c1 | -9% | 1.1µM* | -8 | ? | 3%
O=C(N/N=C\c1ccccc1)c1sccc1-n1cccc1 | 10% | ? | -12 | -40% | -9%
Cc1cc(/C=N/NC(N)=S)c(C)n1-c1cccc(Cl)c1 | 2% | 2.8µM* | 0 | 22% | 10µM*
O=C(CN1CCN(c2ccc(O)cc2)CC1)NC(=O)NCc1ccco1 | 3% | ? | -23 | -16% | 3%
N#Cc1ccc(CN2CCN(C(=O)C3CC(=O)N(c4ccc5c(c4)OCCO5)C3)CC2)cc1 (centres undefined) | nt | nt | nt | -30% | nt
CC(C)S(=O)(=O)CC(=O)c1ccc(Cl)cc1 | 14% | 2% | 40 | 16% | 6%
O=C1CS/C(=N/N=C/c2cccs2)N1Cc1ccc(F)cc1 | 0% | 2% | 24 | 0% | -1%
CN(c1ccccc1)S(=O)(=O)c1ccc(Cl)c(C(=O)Nc2ccc(-c3nc4ccccc4[nH]3)cc2)c1 | -9% | ? | -1 | -34% | -1%
CC(=O)c1sc(Nc2cccc(C)c2)nc1C | -4% | 22% | -24 | 3% | ?
Cc1cc2ccccc2n1CCNC(=O)C(C)Oc1ccccc1 (centres undefined) | ? | 7.1µM* | 4 | 14% | ?
Nc1nc2c(nc(Sc3ccc(Cl)cc3)n2C2OC(CO)C(O)C2O)c(=O)[nH]1 (centres undefined) | nt | 0% | nt | nt | -1%
COc1ccc(C=O)cc1CSc1ccccn1 | 6% | -3% | 17 | 5% | 4%
Cc1ccc(C)c(/C=N/NC(=S)NCCc2ccccc2)c1 | -5% | 7.1µM* | 16 | -18% | 7.9µM*
O=C(OCC(=O)N1CCCc2ccccc21)c1cc(Cl)ccc1O | -1% | -17% | -6 | -22% | -6%
COc1ccc(C(=O)NC(=S)NNC(=O)c2ccncc2)cc1Br | -1% | nt | ? | -33% | nt
CS(=O)(=O)c1nc(-c2ccccc2)cc(C(F)(F)F)n1 | -6% | 0.5µM* | -11 | -58% | 1.6µM*
CCc1ccccc1NC(=S)NC1CC2CCC(C1)N2Cc1ccc(F)cc1 (centres undefined) | -8% | 7.1µM* | -8 | -44% | ?
CN(C)CCNC(=S)NC1CCCCC1 | 4% | -13% | 0 | -1% | 1%
O=c1oc2cc(Cl)ccc2n1CSc1nc2ccccc2s1 | -4% | -6% | -2 | -36% | 23%
CC1=NN(c2ccccc2)C(=O)/C1=C/C=C/c1ccc(N(C)C)cc1 | 14% | -12% | -28 | 15% | -12%
Cc1ccccc1-c1nn[nH]n1 | -5% | 19% | 16 | 10% | 2%
Cc1cc(C)cc(NC(=S)N2CCN(Cc3ccccc3)CC2)c1 | -11% | 7.1µM* | -20 | -3% | ?
